# Experimental data from ChEMBL document CHEMBL3988442, “University of Dundee, Small-Polar-MMV Screening Library” (2021).
# The campaign covered roughly 53,000 compounds. About 900 (1.7%) showed an effect of 50% or more. This excerpt belongs to a sample that is enriched for strong results.
# System: Mycobacterium tuberculosis
# Test: Cornell - Phenotypic assay to identify agents that inhibit growth of Mycobacterium tuberculosis
# Format: functional
# Parameters: scale not given: direction of the effect not stated beside the values
# Settings: 10 mM as filed; unlikely as a test dose
row,SMILES,Percent Effect [%]
1,CNC(=O)c1cccc(CC2COCCN(Cc3ccc(C)o3)C2)n1 (stereo not drawn),0.6767
2,Cc1cc(NS(=O)(=O)c2cccs2)ccc1-n1cccc1C(=O)O,31.6
3,CCc1ccc(NC(=O)C(C)N2CCN(Cc3ncc[nH]3)CC2)cc1 (stereo not drawn),-0.1574
4,Cc1nc(-n2nc(C3CC3)cc2NC(=O)C(C)C)[nH]c(=O)c1C,77.31
5,CCCNC(=O)NC(C)c1ccccn1 (stereo not drawn),55.13
6,Cc1nc(CN2CCc3nc(N4CCCC4)nc(NC(C)C)c3C2)cs1,75.47
7,CS(=O)(=O)c1cccc(OCC(=O)N2CCCC2c2ccccc2Cl)c1 (stereo not drawn),-2.872
8,CC(Cn1cncn1)NCc1csc2c1CCCC2 (stereo not drawn),6.492
9,CCN1C(=O)CC[C@@H]2N(C(=O)CCn3nccc3C)CCCC[C@@]21C,10.33
10,CCn1nccc1C(=O)Nc1nc(C)c(C(C)=O)s1,37.96
11,CCN(CC)C(=O)CCc1c(C)nc2cc(O)nn2c1C,7.759
12,CNS(=O)(=O)c1ccc(C(=O)NC2CCOc3ccccc32)o1 (stereo not drawn),7.684
13,CCNc1nnc(CCn2nc(C)c(Br)c2C)s1,29.93
14,COC(=O)c1sccc1S(=O)(=O)N1CCC(Oc2ncccc2Cl)CC1,63.53
15,CCC(CO)NCc1ccc(-c2ccc(F)cc2)o1.Cl (stereo not drawn),35.55
16,O=C(Nc1nc2c(s1)CN(S(=O)(=O)C1CC1)CC2)c1ccc(Cl)s1,7.24
17,Cc1nn(CCCNC(=O)C2CCN(S(C)(=O)=O)CC2)c(Cl)c1Cl,51.75
18,COCC(=O)Nc1ccc(Oc2ccsc2C(=O)O)cc1,86.45
19,COCC1CN(C(=O)Nc2cc(Cl)cc(Cl)c2)CCO1 (stereo not drawn),13.66
20,NC(=O)C1CCN(C(=O)NC2CCN(CC3CCCC3)C2)CC1 (stereo not drawn),21.86
21,CCc1cc(N(C)Cc2ccncn2)n2nccc2n1,-22.97
22,CCc1cc(C(C)Nc2nc(-c3cccnc3)nc3c2CNC3)on1 (stereo not drawn),9.073
23,COCc1nc(C(=O)N2CCCC(n3nc(C)cc3C)C2)cs1 (stereo not drawn),-24.43

row,SMILES,Percent Effect [%]
1,CN(Cc1nc2ccccc2n1C)C(=O)CCc1cscn1,3.18
2,c1ccc2c(c1)CCN(c1nc(-c3ccncc3)nc3c1CCNC3)C2,18.38
3,FC1(F)CCN(Cc2cccnc2)CC12CCN(c1ccccn1)C2.O=C(O)C(F)(F)F.O=C(O)C(F)(F)F.O=C(O)C(F)(F)F (stereo not drawn),-7.439
4,O=c1cc(CN2CCCC2)nc2n1CCCN(CC1CC1)C2,-16.69
5,Cn1nc(-c2cccc(Cl)c2)c(Br)c1C(=O)O,24.18
6,Cc1nnc(CN(Cc2ccc3c(c2)OCO3)C2CCCCC2)o1,52.33
7,O=C(c1c(F)cccc1F)N1CCC[C@@H]1Cn1c(=O)oc2ccccc21,34.56
8,COC(=O)c1occc1Cn1cc(Br)cn1,-5.91
9,CCCn1nnnc1CN(C)C(C)c1ccc(C)cc1 (stereo not drawn),18.09
10,O=C(CN1CCc2sccc2C1)Nc1ccnc2ccnn12,105.2
11,O=C(O)Cn1nc(-c2ccccc2F)ccc1=O,3.999
12,Cc1nnc2ccc(N3CCC4(CCOC4)C3)nn12 (stereo not drawn),16.18
13,COc1ccc(NC(=O)C(c2ccc(OC)cc2)N2CCOCC2)cc1 (stereo not drawn),-0.3618
14,O=C(NCc1ccccc1)N1CCC(Oc2ncccc2Br)CC1,-14.28
15,CCn1cc(S(=O)(=O)NCC2(N3CCOCC3)CCCCC2)c(C)n1,-12.17
16,Cc1nc(C2CCCNC2)cc(N(C)CCc2ccccc2)n1 (stereo not drawn),0.6184
17,COCCn1ccc(=O)c(OCC(=O)Nc2ccc(OC)cc2)c1C,53.75
18,C=C(C)CNc1nc(CS(=O)(=O)c2ccccc2)cs1,8.279
19,Cc1nn(C)c(C)c1CC(=O)N1CCCC(CNS(C)(=O)=O)C1 (stereo not drawn),-13.44
20,CCN(CC)c1ccc(NS(=O)(=O)c2cncc(F)c2)cn1,62.74
21,Cc1occc(=O)c1OCC(=O)N1CCN(c2ccccc2)CC1,32.32
22,CCOc1cccc(C2CC(=O)NCc3nc(N4CCCC4)sc32)c1 (stereo not drawn),-20.96
23,Cc1cnn(CC2CCCN2C(=O)CCc2nc3ccccc3[nH]2)c1 (stereo not drawn),16.22

row,SMILES,Percent Effect [%]
1,Cc1cc(CN2CCCC2)cc(Oc2nc(C)cnc2C)c1,-0.05473
2,CN(C)C(=O)c1cnc2n1CCN(Cc1ccsc1)C2.O=C(O)C(F)(F)F,1.254
3,CN(C)C1Cc2ccccc2N(S(=O)(=O)c2ccc(C#N)cc2)C1 (stereo not drawn),12.67
4,O=C(NCCC1COc2ccccc2O1)c1ccc(-c2cc[nH]n2)nc1 (stereo not drawn),70.18
5,Cc1cc(=O)n2ncnc2n1CC(O)c1cc(F)ccc1F (stereo not drawn),-70.76
6,CCOc1cccc(CNc2cccc(C(=O)OC)c2)c1O,2.238
7,COc1c(CNC2CCOc3ccccc32)c(C)nn1C (stereo not drawn),23.56
8,CCc1ccc(C(COC)NC(=O)c2ccsc2)o1 (stereo not drawn),37.56
9,CCc1nc2ccccc2c(=O)n1CC1(O)CCN(CC(=O)OC)CC1,13.86
10,Cc1nc2c(c(NCc3nc4ccccc4s3)n1)CCNCC2,90.34
11,Cl.Cl.O=C1NC2(CCNCC2)CC1c1ccncc1 (stereo not drawn),-12.16
12,CC(C)CNC(=O)C[S+]([O-])Cc1csc(C2CCCCC2)n1 (stereo not drawn),18.38
13,FC(F)(F)c1cc(C2CCN(c3cnccn3)CC2)n2ccnc2n1,47.21
14,CC1CCN(C(=O)CN2CC(c3nc(C4CC4)no3)C2)CC1.O=C(O)C(=O)O,-25.89
15,CN(Cc1cncnc1)[C@@H]1CN(C(=O)C2CC2)[C@@H]2CCCO[C@H]12.O=C(O)C(F)(F)F,10.43
16,Cc1nn(CC(C)C)c(N(C)C)c1CNCc1cc2ccccc2[nH]1,72.88
17,Cn1cc(N2CCCC(SCc3nc(C4CC4)no3)C2=O)cn1 (stereo not drawn),-5.692
18,COc1ccccc1CN(CCCn1ccnc1)CC1CCOC1.O=C(O)CC(O)(CC(=O)O)C(=O)O (stereo not drawn),1.044
19,COc1ccccc1CCC(=O)N1CCCC(OCc2cccnc2)C1 (stereo not drawn),-21.64
20,Cc1cccnc1CN(C)C(C(=O)O)c1ccc(C(C)(C)C#N)cc1 (stereo not drawn),37.7
21,COCCNC(=O)[C@H]1C[C@@H]2CCN(c3ccncn3)C[C@H]2O1.O=C(O)C(F)(F)F,26.18
22,Cn1ccc(NC(=O)CN2CCC(Oc3cnccn3)CC2)n1,-4.083
